Test results reported in PubChem BioAssay (EPA / NIEHS).
Results filed as inconclusive are left out. Calls of active or inactive are those of the source. The calls were made as follows, unless noted: active = hit-call score of the fitted dose curve at least 0.9, where 1 is the maximum; inactive = score below 0.9.

Legend:
[1] = ATG_TAL_CIS: Attagene CIS-FACTORIAL HepG2 Assay for human TAL Basal Promoter (AID 2282966); settings: HepG2 Attagene cis-factorial TAL promoter reporter; actives raise or lower the signal;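 also: background control endpoint measuring basal TAL promoter reporter mRNA not a specific factor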
Outline: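 After 24 hours of chemical exposure, transfected HepG2 cells yielded RNA that was converted to 6-FAM-labelled, HpaI-digested reporter fragments for capillary electrophoresis. Values derive from bidirectional fitting against DMSO controls.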

[2] = ATG_TGFb_CIS: Attagene CIS-FACTORIAL HepG2 Assay for human Transforming Growth Factor (TGF) (AID 2282967); settings: HepG2 Attagene CIS TGFb reporter, mRNA transcription; actives raise or lower the signal
Outline: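 Readout: fluorescently labeled reporter cDNA fragments resolved by capillary electrophoresis after RT-PCR. Transfected HepG2 cells dosed for 24 h; endogenous TF activity at TGFB1-linked cis element; gain or loss fitted relative to DMSO.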

[3] = ATG_VDRE_CIS: Attagene CIS-FACTORIAL HepG2 Assay for human Vitamin D Receptor Element (VDRE) (AID 2282968); settings: HepG2 VDRE cis-reporter transcription, actives raise or lower the signal
Outline: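 Measures endogenous factor activity through cis-element-driven reporter transcripts in transiently transfected HepG2. Cells are treated 24 h; reporter mRNA is quantified by RT-PCR and capillary electrophoresis; fitting is bidirectional.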

[4] = target: Nuclear receptor subfamily 1 group I member 3 (Homo sapiens) (UniProt Q14994); test: ATG_CAR_TRANS: Attagene TRANS-FACTORIAL HepG2 Assay for human Constitutive Androstane Receptor (CAR) (AID 2282969; active = hit-call score of the fitted dose curve at least 0.9, where 1 is the maximum;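 also: activators raise reporter mRNA above DMSO so AC50 marks induction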); settings: HepG2 Attagene TRANS-FACTORIAL CAR reporter
Nuclear receptor subfamily 1 group I member 3 (Homo sapiens), sequence (Q14994 whole entry, looked up, the tested form may be a part): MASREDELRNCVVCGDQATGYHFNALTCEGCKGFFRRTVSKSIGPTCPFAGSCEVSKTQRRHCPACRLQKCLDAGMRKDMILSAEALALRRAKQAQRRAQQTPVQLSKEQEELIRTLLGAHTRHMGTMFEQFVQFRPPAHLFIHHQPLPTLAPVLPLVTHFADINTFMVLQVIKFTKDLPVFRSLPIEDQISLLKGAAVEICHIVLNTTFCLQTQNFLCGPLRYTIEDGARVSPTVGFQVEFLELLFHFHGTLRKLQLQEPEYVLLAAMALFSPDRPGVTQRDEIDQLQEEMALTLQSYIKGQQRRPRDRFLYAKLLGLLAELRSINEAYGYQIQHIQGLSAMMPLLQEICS
Outline: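 Signal is reporter mRNA induction relative to DMSO, measured 24 h after dosing by RT-PCR with fluorescent primer extension and capillary electrophoresis. Human HepG2 liver cells carried transiently transfected chimeric NR-Gal4/GAL4-UAS reporter constructs.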

[5] = target: X-box-binding protein 1 (Homo sapiens) (UniProt P17861); test: ATG_Xbp1_CIS: Attagene CIS-FACTORIAL HepG2 Assay for human X-box Binding Protein 1 (XBP1) (AID 2282972); settings: HepG2 XBP1 cis-element reporter, Attagene multiplex; actives raise or lower the signal
X-box-binding protein 1 (Homo sapiens), sequence (P17861 whole entry, looked up): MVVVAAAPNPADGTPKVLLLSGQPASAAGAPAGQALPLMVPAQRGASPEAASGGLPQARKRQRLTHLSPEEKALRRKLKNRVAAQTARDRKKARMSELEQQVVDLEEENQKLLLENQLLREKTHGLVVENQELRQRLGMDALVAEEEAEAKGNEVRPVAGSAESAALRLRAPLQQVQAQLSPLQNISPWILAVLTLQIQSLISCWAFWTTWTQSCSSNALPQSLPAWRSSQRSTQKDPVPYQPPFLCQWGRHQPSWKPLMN
Outline: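 Human hepatoma HepG2, cis-element reporter system, 24 h treatment; mRNA quantified by RT-PCR/CE fluorescence; fit relative to DMSO.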

[6] = target: Androgen receptor (Homo sapiens) (UniProt P10275); test: ATG_AR_TRANS: Attagene TRANS-FACTORIAL HepG2 Assay for human Androgen Receptor (AR) (AID 2282973; active = hit-call score of the fitted dose curve at least 0.9, where 1 is the maximum); settings: HepG2 Attagene TRANS-FACTORIAL AR reporter transcription
Outline: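 Steps: transfect HepG2 with multiple GAL4-UAS reporter transcription units (TRANS format, exogenous NR-Gal4 protein); dose 24 h; isolate RNA, reverse-transcribe, PCR-amplify, FAM-label, HpaI-digest; resolve by capillary electrophoresis. Positive direction vs DMSO.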

[7] = ATG_GAL4_TRANS: Attagene TRANS-FACTORIAL HepG2 Assay for GAL4 (Internal Marker) (AID 2282976; active = hit-call score of the fitted dose curve at least 0.9, where 1 is the maximum); settings: HepG2 Attagene TRANS GAL4 internal marker reporter
Outline: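 First, HepG2 cells were transfected with reporter units under GAL4-UAS control. Next, they were treated with chemical for 24 h. Finally, RNA was reverse-transcribed, PCR-amplified, FAM-labelled and resolved by capillary electrophoresis, with induction scored against DMSO.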

[8] = target: Estrogen-related receptor gamma (Homo sapiens) (UniProt P62508); test: ATG_ERRg_TRANS: Attagene TRANS-FACTORIAL HepG2 Assay for human Estrogen-Related Receptor gamma (ERRg) (AID 2282977; active = hit-call score of the fitted dose curve at least 0.9, where 1 is the maximum;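 also: hits increase reporter signal over DMSO so potencies reflect activators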); settings: HepG2 Attagene TRANS reporter, ERRg transactivation
Estrogen-related receptor gamma (Homo sapiens), sequence (P62508 whole entry, looked up, the tested form may be a part): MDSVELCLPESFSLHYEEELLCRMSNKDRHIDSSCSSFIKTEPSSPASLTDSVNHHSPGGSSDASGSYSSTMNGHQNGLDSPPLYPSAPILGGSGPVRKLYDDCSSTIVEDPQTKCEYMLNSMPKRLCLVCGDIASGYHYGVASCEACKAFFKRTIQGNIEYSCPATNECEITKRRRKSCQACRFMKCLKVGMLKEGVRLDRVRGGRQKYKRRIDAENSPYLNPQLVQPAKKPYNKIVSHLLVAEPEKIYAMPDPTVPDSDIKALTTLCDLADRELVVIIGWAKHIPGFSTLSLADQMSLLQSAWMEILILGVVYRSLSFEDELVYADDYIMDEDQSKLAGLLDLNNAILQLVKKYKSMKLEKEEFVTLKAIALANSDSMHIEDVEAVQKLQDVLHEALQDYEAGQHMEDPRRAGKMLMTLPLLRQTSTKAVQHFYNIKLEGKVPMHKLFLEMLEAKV
Outline: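 Readout: fluorescent reporter-mRNA fragments resolved by capillary electrophoresis after RT-PCR and HpaI cut. Cells: transiently transfected HepG2 carrying GAL4-UAS reporters driven by exogenous NR-Gal4 chimeras, dosed 24 h. Activity fitted upward relative to DMSO baseline.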

[9] = target: Hepatocyte nuclear factor 4-alpha (Homo sapiens) (UniProt P41235); test: ATG_HNF4a_TRANS: Attagene TRANS-FACTORIAL HepG2 Assay for human Hepatocyte Nuclear Factor 4 alpha (HNF4a) (AID 2282982; active = hit-call score of the fitted dose curve at least 0.9, where 1 is the maximum); settings: HepG2 HNF4a transactivation reporter, mRNA readout
Hepatocyte nuclear factor 4-alpha (Homo sapiens), sequence (P41235 whole entry, looked up): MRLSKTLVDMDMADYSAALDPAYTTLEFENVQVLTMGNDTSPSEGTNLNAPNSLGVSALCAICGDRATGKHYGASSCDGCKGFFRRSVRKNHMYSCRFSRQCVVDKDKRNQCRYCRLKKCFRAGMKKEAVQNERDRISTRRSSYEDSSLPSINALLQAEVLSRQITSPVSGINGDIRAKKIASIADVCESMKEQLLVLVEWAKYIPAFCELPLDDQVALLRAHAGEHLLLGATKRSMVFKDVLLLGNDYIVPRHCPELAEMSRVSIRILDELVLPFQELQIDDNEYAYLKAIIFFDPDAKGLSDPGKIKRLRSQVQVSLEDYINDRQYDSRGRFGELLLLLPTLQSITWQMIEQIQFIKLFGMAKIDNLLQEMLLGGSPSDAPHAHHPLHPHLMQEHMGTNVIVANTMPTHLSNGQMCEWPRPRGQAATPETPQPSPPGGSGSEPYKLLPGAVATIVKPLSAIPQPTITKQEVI
Outline: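 Multiplexed reporter assay: transfected HepG2, 24 h exposure, total RNA → oligo(dT) RT → PCR → 6-FAM extension → HpaI digest → CE fluorescence. DMSO = negative control.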

[10] = ATG_M_06_TRANS: Attagene TRANS-FACTORIAL HepG2 Assay for M06 Transcription Factor (Internal Marker) (AID 2282983; active = hit-call score of the fitted dose curve at least 0.9, where 1 is the maximum;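 also: reporter transcript level by RT-PCR then capillary electrophoresis fluorescence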); settings: HepG2 Attagene TRANS M06 internal marker reporter
Outline: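 Background control endpoint: reporter mRNA from transiently transfected HepG2 after 24 h dosing, detected by RT-PCR with capillary electrophoresis fluorescence. Analysed for gain versus DMSO.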

[11] = target: Transcriptional activator Myb (Homo sapiens) (UniProt P10242); test: ATG_Myb_CIS: Attagene CIS-FACTORIAL HepG2 Assay for human Myeloblastosis (Myb) Proto-Oncogene Transcription Factor (AID 2282986); settings: HepG2 Attagene CIS-FACTORIAL Myb reporter transcription; actives raise or lower the signal
Transcriptional activator Myb (Homo sapiens), sequence (P10242 whole entry, looked up): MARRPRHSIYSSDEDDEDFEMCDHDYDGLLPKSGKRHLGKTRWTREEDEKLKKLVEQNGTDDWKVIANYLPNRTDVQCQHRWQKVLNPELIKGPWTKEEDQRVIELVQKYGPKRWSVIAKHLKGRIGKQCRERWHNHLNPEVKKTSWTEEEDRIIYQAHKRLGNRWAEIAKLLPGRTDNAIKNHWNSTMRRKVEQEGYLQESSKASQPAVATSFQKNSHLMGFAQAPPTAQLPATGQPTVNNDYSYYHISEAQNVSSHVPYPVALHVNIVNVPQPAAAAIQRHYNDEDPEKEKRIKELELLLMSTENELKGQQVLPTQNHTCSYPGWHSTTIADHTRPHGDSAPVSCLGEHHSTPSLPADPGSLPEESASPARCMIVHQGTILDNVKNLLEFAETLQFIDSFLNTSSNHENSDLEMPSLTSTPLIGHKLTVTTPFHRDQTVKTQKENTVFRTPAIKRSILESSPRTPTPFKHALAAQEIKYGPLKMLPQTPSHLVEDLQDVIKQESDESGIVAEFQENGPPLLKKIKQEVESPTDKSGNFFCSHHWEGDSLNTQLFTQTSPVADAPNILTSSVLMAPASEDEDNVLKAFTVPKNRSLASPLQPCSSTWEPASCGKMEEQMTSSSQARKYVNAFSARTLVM
Outline: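 Transiently transfected HepG2 cells carrying a multiplexed cis-promoter reporter set report endogenous Myb activity after 24 h compound exposure. Reporter mRNA is read by RT-PCR with capillary electrophoresis of fluorescent products, fitted bidirectionally against DMSO.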

[12] = target: Nuclear respiratory factor 1 (Homo sapiens) (UniProt Q16656); test: ATG_NRF1_CIS: Attagene CIS-FACTORIAL HepG2 Assay for human Nuclear Respiratory Factor 1 (NRF1) Orphan Gene (AID 2282987); settings: HepG2 NRF1 cis-element reporter, Attagene multiplex; actives raise or lower the signal
Nuclear respiratory factor 1 (Homo sapiens), sequence (Q16656 whole entry, looked up): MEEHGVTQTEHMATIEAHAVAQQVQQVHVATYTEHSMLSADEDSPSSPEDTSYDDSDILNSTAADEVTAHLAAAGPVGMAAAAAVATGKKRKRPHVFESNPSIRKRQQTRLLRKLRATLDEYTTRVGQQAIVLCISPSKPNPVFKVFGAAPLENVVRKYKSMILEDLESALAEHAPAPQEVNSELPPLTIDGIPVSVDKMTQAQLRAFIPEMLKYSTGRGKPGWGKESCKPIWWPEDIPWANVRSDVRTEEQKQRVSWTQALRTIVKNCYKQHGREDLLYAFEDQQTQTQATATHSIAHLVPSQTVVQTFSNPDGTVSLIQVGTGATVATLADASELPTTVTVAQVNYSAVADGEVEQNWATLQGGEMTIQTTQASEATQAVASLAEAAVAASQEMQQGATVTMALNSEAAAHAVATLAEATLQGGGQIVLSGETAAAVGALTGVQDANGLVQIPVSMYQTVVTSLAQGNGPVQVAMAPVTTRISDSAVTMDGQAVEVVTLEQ
Outline: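 HepG2 cells transiently transfected with multiple cis-regulated reporter units, exposed 24 h. Reporter mRNAs measured by RT-PCR, fluorescent labelling, HpaI digestion and capillary electrophoresis; bidirectional fitting against DMSO.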

[13] = target: Steroid hormone receptor ERR1 (Homo sapiens) (UniProt P11474); test: ATG_ERRa_TRANS: Attagene TRANS-FACTORIAL HepG2 Assay for human Estrogen-Related Receptor alpha (ERRa) (AID 2282971; active = hit-call score of the fitted dose curve at least 0.9, where 1 is the maximum); settings: HepG2 Attagene TRANS reporter, ERRa transactivation
Steroid hormone receptor ERR1 (Homo sapiens), sequence (P11474 whole entry, looked up, the tested form may be a part): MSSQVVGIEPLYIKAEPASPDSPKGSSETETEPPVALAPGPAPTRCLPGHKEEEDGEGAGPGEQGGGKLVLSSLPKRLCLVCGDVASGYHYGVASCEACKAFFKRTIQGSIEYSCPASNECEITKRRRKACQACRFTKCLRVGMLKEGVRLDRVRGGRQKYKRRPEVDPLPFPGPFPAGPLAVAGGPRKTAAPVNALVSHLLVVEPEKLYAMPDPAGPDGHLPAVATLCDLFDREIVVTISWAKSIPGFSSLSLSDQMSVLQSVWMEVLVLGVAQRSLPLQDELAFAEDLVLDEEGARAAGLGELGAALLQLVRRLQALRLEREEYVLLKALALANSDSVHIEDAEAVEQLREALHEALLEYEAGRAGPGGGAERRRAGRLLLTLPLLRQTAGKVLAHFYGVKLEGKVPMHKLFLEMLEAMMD
Outline: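 Reporter transcript induction was quantified by RT-PCR and capillary electrophoresis of FAM-labelled, HpaI-cut products after 24 h treatment of HepG2 cells carrying transiently transfected GAL4-UAS reporter units and an exogenous ERRa-Gal4 fusion; activity scored as increase over DMSO.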

[14] = ATG_M_19_TRANS: Attagene TRANS-FACTORIAL HepG2 Assay for M19 Transcription Factor (Internal Marker) (AID 2282974; active = hit-call score of the fitted dose curve at least 0.9, where 1 is the maximum); settings: HepG2 Attagene TRANS-FACTORIAL M19 internal marker reporter
Outline: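 HepG2 transiently transfected with GAL4-UAS multiplex reporter constructs, exposed 24 h; reporter RNA quantified by RT-PCR, 6-FAM labeling, HpaI digestion and capillary electrophoresis; internal background marker fitted upward versus DMSO.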

[15] = target: Glucocorticoid receptor (Homo sapiens) (UniProt P04150); test: ATG_GR_TRANS: Attagene TRANS-FACTORIAL HepG2 Assay for human Glucocorticoid Receptor (GR) (AID 2282978; active = hit-call score of the fitted dose curve at least 0.9, where 1 is the maximum;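 also: activators score as hits since higher reporter transcript over DMSO is fitted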); settings: HepG2 Attagene TRANS GR reporter, mRNA transcription
Glucocorticoid receptor (Homo sapiens), sequence (P04150 whole entry, looked up, the tested form may be a part): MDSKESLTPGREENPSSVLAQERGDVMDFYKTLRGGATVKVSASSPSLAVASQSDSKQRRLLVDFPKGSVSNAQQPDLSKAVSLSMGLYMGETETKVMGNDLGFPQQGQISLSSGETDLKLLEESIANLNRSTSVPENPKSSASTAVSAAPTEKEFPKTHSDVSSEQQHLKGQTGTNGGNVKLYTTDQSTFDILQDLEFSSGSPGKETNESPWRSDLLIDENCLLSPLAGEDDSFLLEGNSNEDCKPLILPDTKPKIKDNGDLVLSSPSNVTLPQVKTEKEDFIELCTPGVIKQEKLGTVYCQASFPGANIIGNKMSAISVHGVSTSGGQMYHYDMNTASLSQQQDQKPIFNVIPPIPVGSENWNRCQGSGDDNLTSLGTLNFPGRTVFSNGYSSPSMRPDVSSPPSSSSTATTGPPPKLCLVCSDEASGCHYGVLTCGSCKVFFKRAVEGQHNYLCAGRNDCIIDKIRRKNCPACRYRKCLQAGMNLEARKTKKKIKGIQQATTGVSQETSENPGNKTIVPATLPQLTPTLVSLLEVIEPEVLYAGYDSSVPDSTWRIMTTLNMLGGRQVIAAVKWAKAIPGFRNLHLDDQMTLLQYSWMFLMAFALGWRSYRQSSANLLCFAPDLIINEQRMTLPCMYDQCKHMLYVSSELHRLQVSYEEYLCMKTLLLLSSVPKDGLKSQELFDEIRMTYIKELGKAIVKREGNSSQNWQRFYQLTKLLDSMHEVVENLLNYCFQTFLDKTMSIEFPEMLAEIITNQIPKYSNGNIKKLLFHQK
Outline: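 HepG2 cells transiently transfected with GAL4-UAS reporter units and exogenous GR-Gal4 chimera, dosed 24 h. Reporter mRNA by RT-PCR, FAM labeling, HpaI digest and capillary electrophoresis; gain-of-signal fit versus DMSO.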

[16] = ATG_M_32_TRANS: Attagene TRANS-FACTORIAL HepG2 Assay for M32 Transcription Factor (Internal Marker) (AID 2282984; active = hit-call score of the fitted dose curve at least 0.9, where 1 is the maximum;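 also: transcript level of a background control reporter unit measured by RT-PCR and capillary electrophoresis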); settings: HepG2 Attagene TRANS M32 internal marker reporter
Outline: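 Cell-based TRANS-format assay in HepG2: exogenous chimeric GAL4 reporter units transiently expressed, compounds applied 24 h. Reporter mRNA detected by RT-PCR plus capillary electrophoresis; this readout is an internal background marker.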

[17] = target: Nuclear receptor subfamily 4 group A member 2 (Homo sapiens) (UniProt P43354); test: ATG_NURR1_TRANS: Attagene TRANS-FACTORIAL HepG2 Assay for human Nuclear Receptor Related Protein 1 (NURR1) (AID 2282985; active = hit-call score of the fitted dose curve at least 0.9, where 1 is the maximum); settings: HepG2 Attagene TRANS reporter, mRNA readout
Nuclear receptor subfamily 4 group A member 2 (Homo sapiens), sequence (P43354 whole entry, looked up, the tested form may be a part): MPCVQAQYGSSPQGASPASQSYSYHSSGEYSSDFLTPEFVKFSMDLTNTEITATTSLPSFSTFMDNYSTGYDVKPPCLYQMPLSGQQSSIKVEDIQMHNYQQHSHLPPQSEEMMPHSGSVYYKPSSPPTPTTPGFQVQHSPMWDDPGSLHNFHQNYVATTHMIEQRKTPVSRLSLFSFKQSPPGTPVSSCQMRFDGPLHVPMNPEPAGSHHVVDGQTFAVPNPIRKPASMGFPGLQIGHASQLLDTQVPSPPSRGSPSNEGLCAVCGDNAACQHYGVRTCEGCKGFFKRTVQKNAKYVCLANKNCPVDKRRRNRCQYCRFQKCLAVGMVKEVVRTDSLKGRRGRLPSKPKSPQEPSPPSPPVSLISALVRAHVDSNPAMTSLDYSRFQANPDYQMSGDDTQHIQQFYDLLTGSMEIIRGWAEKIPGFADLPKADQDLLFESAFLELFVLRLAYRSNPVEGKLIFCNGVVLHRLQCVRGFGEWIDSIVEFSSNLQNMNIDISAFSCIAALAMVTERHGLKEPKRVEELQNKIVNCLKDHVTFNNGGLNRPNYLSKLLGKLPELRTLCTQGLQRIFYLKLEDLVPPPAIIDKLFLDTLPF
Outline: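 Measures transcriptional activation by an exogenous NR-Gal4 chimera in transfected HepG2 liver cells. After 24 h, reporter RNA is reverse-transcribed, amplified and resolved by capillary electrophoresis; DMSO defines baseline.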

[18] = target: Bile acid receptor (Homo sapiens) (UniProt Q96RI1); test: ATG_FXR_TRANS: Attagene TRANS-FACTORIAL HepG2 Assay for Farnesoid X Receptor (FXR) (AID 2282979; active = hit-call score of the fitted dose curve at least 0.9, where 1 is the maximum;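 also: hits raise reporter mRNA above DMSO so AC50 marks FXR activation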); settings: HepG2 Attagene TRANS FXR-GAL4 reporter transcription
Bile acid receptor (Homo sapiens), sequence (Q96RI1 whole entry, looked up, the tested form may be a part): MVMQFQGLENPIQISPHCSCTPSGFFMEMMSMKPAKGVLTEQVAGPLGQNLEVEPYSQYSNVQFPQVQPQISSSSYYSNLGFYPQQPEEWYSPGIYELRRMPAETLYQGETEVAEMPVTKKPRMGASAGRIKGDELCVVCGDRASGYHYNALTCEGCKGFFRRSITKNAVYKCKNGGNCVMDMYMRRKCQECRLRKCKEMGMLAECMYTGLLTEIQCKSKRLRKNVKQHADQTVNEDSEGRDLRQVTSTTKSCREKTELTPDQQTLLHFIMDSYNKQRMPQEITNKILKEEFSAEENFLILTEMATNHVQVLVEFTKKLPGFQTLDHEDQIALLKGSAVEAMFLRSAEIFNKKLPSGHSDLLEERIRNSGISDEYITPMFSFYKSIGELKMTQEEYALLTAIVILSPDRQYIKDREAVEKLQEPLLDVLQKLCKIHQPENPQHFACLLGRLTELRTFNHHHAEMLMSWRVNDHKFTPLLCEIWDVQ
Outline: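 Transient transfection of HepG2 with multiplexed GAL4-UAS reporter units; exogenous FXR-GAL4 chimera. Dose 24 h → TriZol RNA → oligo(dT) RT → PCR, 6-FAM primer extension, HpaI cut → CE. Gain vs DMSO.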

[19] = target: Oxysterols receptor LXR-alpha (Homo sapiens) (UniProt Q13133); test: ATG_LXRa_TRANS: Attagene TRANS-FACTORIAL HepG2 Assay for human Liver X Receptor alpha (LXRa) (AID 2282980; active = hit-call score of the fitted dose curve at least 0.9, where 1 is the maximum); settings: HepG2 Attagene TRANS reporter, LXRa transactivation
Outline: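 Transfect HepG2 with GAL4-UAS multiplex reporter constructs (TRANS format, chimeric receptor-GAL4); treat 24 h; extract RNA, reverse-transcribe, PCR-amplify, FAM-label, HpaI-digest; resolve fragments by capillary electrophoresis. Upward response vs DMSO.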

[20] = target: Estrogen receptor (Homo sapiens) (UniProt P03372); test: ATG_ERa_TRANS: Attagene TRANS-FACTORIAL HepG2 Assay for human Estrogen Receptor alpha (ERa) (AID 2282970; active = hit-call score of the fitted dose curve at least 0.9, where 1 is the maximum); settings: HepG2 Attagene TRANS ERa GAL4 reporter, mRNA
Outline: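 Liver-derived HepG2 cells expressing chimeric nuclear receptor-Gal4 proteins from transient transfection were exposed for 24 hours. Gain of reporter mRNA signal versus DMSO, read by capillary electrophoresis of FAM-labelled PCR products, was recorded.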

Measured: AC50

O=C1CCCO1
inactive: [1] | [2] | [3] | [4] | [5] | [6] | [7] | [8] | [9] | [10] | [11] | [12]

Clc1ccc(C(c2ccc(Cl)cc2)C(Cl)(Cl)Cl)cc1
inactive: [1] | [2] | [3] | [13] | [5] | [14] | [7] | [15] | [10] | [16] | [17] | [11] | [12]

CN(C)c1ccccc1
inactive: [1] | [2] | [3] | [13] | [5] | [7] | [8] | [15] | [10] | [11] | [12]

CN(C)c1ccc(C(=O)c2ccc(N(C)C)cc2)cc1
inactive: [1] | [2] | [3] | [5] | [14] | [18] | [19] | [9] | [16] | [11] | [12]

CC(C)(C)C(O)(CCc1ccc(Cl)cc1)Cn1cncn1 (stereo not drawn)
inactive: [1] | [2] | [3] | [5] | [14] | [7] | [15] | [10] | [16] | [11] | [12]

Brc1ccc(Oc2ccccc2)cc1
inactive: [1] | [2] | [3] | [20] | [5] | [15] | [10] | [17] | [11] | [12]

CC(C)(O)c1cnn2c(-c3ccc(F)c(-c4c(F)cccc4C#N)c3)cnc2n1
active: [3] 0.538 µM | [18] 14.5 µM | [12] 8.4 µM
inactive: [1] | [2] | [5] | [6] | [14] | [8] | [15] | [16] | [11]

O=C(Oc1ccc(Br)cc1)N1CCN2CCC1CC2
inactive: [1] | [2] | [3] | [20] | [5] | [14] | [7] | [15] | [19] | [16] | [11] | [12]

Clc1ccc(Cl)c(Cl)c1
inactive: [1] | [2] | [3] | [13] | [5] | [7] | [9] | [10] | [17] | [11] | [12]

c1ccc(NNc2ccccc2)cc1
inactive: [1] | [2] | [3] | [5] | [14] | [15] | [9] | [16] | [11] | [12]
